# PubChem BioAssay (NCATS)
# Results filed as inconclusive are left out. Activity calls are given as the source filed them. Unless noted, calls follow the shape of the dose curve; as a rule, active = well fitted curve in the direction sought with a large enough effect; inconclusive = small, poorly fitted or top-dose-only effect, or another doubt; inactive = no such curve, though single readings can be large; an effect the other way counts as inactive or inconclusive.
# Legend:
# [1] = Quantitative High-Throughput drug screen in 47 multiple myeloma cell lines against the NCATS MIPE library collection: KMS28BM_JCRB cell viability assay (AID 1919874); settings: CellTiter-Glo ATP, 48 h; series mostly up to 45.8 µM; also: nearly all actives have a fitted effect of over 35% in size; also: potency is read from the fitted curve at half-maximal effect
# Procedure, shortened: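 500 cells/well; MIPE 4.0 drugs pin-transferred; 48 h, 37C, 5% CO2. CellTiter-Glo, 5 min RT, luminescence. Controls: DMSO 100%, media 0%.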
# [2] = qHTS profiling for inhibitors of Plasmodium falciparum proliferation (AID 504749); also: nearly all actives have a fitted effect of over 60% in size; also: potency is read from the fitted curve at half-maximal effect;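 as to activity, negative = inhibition: 0% = DMSO vehicle and full inhibition = artemisinin control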; settings: P. falciparum in erythrocytes, SYBR Green DNA, 72 h
# Procedure, shortened: (§1)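 SYBR Green fluorescence (ex 485 nm, em 535 nm) reports parasite DNA after 72 h compound exposure of infected red cells at 0.3% parasitemia, 2.5% hematocrit; signal normalized to 0.29 uM artemisinin and vehicle wells.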
# 3D7 = assay: as above; settings: P. falciparum in erythrocytes, SYBR Green DNA, 72 h; series mostly up to 28.7 µM
# Procedure, shortened: as §1
# 7G8 = assay: as above; settings: P. falciparum in erythrocytes, SYBR Green DNA, 72 h; series mostly up to 28.7 µM
# Procedure, shortened: as §1
# AA1029 = assay: as above; settings: P. falciparum in erythrocytes, SYBR Green DNA, 72 h; series mostly up to 28.7 µM
# Procedure, shortened: as §1
# AS120 = assay: as above; settings: P. falciparum in erythrocytes, SYBR Green DNA, 72 h; series mostly up to 28.7 µM
# Procedure, shortened: as §1
# ATS189 = assay: as above; settings: P. falciparum in erythrocytes, SYBR Green DNA, 72 h; series mostly up to 28.7 µM
# Procedure, shortened: as §1
# ATS95 = assay: as above; settings: P. falciparum in erythrocytes, SYBR Green DNA, 72 h; series mostly up to 28.7 µM
# Procedure, shortened: as §1
# C2A = assay: as above; settings: P. falciparum in erythrocytes, SYBR Green DNA, 72 h; series mostly up to 28.7 µM
# Procedure, shortened: as §1
# [3] = qHTS drug screen for cell cycle checkpoint inhibitors in PARPi-resistant BRCA-mutant ovarian cancer cell lines. (AID 1963452; calls by dose curve); settings: PEO1/OlaR viability, CellTiter-Glo luminescence, 96 h, stronger effect = lower value
# Procedure, shortened: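 PEO1, PEO4 and PEO1/OlaR ovarian cancer cells, 600 per well, exposed 96 h at 37C to a dilution series. Viability read by CellTiter-Glo luminescence, normalized to DMSO and empty wells; activity summarized as Z-AUC.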
# [4] = qHTS for identification of novel therapeutic agents for treatment of microphthalmiaassociated transcription factor (MiT) renal cell carcinoma (RCC) (AID 1963991); settings: CellTiter-Glo, 48 h, stronger effect = lower value
# Procedure, shortened: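 Curves over 11 concentrations were fitted to CellTiter-Glo luminescence, scaled between empty wells (0%) and DMSO (100%) viability. Cells were UOK109, UOK124 and UOK145 TFE3-fusion RCC lines at 500/well, exposed 48 hours at 37 C.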
# [5] = at 28.7 µM (top of the series), parasite line A
# [6] = at 28.7 µM (top of the series), parasite line B
# [7] = measured here: PEO1 parental Z-AUC
# [8] = TFE3-RCC UOK109 viability, measured here: UOK109 Z-AUC
# [9] = TFE3-RCC viability, measured here: UOK124 Z-AUC
# [10] = TFE3-RCC viability, measured here: UOK145 Z-AUC
# [11] = at 12.8 µM (top of the series), parasite line A
# [12] = at 12.8 µM (top of the series), parasite line B
smiles,measurement,setting,value
CN1CCN(C(=O)O[C@H]2c3nccnc3C(=O)N2c2ccc(Cl)cn2)CC1,Potency,[1],inactive
same,"activity, negative = inhibition",[2]; [5],-9.31% (inactive)
same,"activity, negative = inhibition",[2]; [6],-0.974% (inactive)
same,Potency,3D7,inactive
same,Potency,7G8,inactive
same,Potency,AA1029,inactive
same,Potency,AS120,inactive
same,Potency,ATS189,inactive
same,Potency,ATS95,inactive
same,Potency,C2A,inactive
N[C@@H]1C[C@H]1c1ccccc1,Z-AUC,[3],0.628 (inactive)
same,Z-AUC,[3]; [7],1.13
same,Z-AUC,[3]; measured here: PEO4 Z-AUC,0.895
CN(C)CCN(C)CCc1ccc(Cl)c(Cl)c1,Potency,[1],inactive
same,Z-AUC,[3],1.45 (inactive)
same,Z-AUC,[3]; [7],1.36
same,Z-AUC,[3]; measured here: PEO4 Z-AUC,1.58
Cc1sc2c(c1C)C(c1ccc(Cl)cc1)=N[C@@H](CC(=O)OC(C)(C)C)c1nnc(C)n1-2,Potency,[1],105 nM (active)
same,Z-AUC,[3],-0.873 (inactive)
same,Z-AUC,[3]; [7],-0.421
same,Z-AUC,[3]; measured here: PEO4 Z-AUC,-0.731
NCC1(CC(=O)O)CCCCC1,Potency,[1],inactive
same,Z-AUC,[3],0.463 (inactive)
same,Z-AUC,[3]; [7],0.917
same,Z-AUC,[3]; measured here: PEO4 Z-AUC,-0.172
same,z-score,[4]; [8],0.318
same,z-score,[4]; [9],0.516
same,z-score,[4]; [10],-0.0302
same,"activity, negative = inhibition",[2]; [11],5.08% (inactive)
same,"activity, negative = inhibition",[2]; [12],1.35% (inactive)
same,Potency,3D7,inactive
same,Potency,7G8,inactive
same,Potency,AA1029,inactive
same,Potency,AS120,inactive
same,Potency,ATS189,inactive
same,Potency,ATS95,inactive
same,Potency,C2A,inactive
COc1ccc(C(=O)c2c(C)n(CCN3CCOCC3)c3ccccc23)cc1,Potency,[1],inactive
same,Z-AUC,[3],0.0561 (inactive)
same,Z-AUC,[3]; [7],-0.45
same,Z-AUC,[3]; measured here: PEO4 Z-AUC,-1.01
same,z-score,[4]; [8],0.603
same,z-score,[4]; [9],0.604
same,z-score,[4]; [10],0.655
same,"activity, negative = inhibition",[2]; [5],-0.832% (inactive)
same,"activity, negative = inhibition",[2]; [6],8.06% (inactive)
same,Potency,3D7,inactive
same,Potency,7G8,12600 nM (active)
same,Potency,AA1029,inactive
same,Potency,AS120,inactive
same,Potency,ATS189,inactive
same,Potency,ATS95,inactive
same,Potency,C2A,inactive
COC1(CS(=O)c2ccccc2)CCN(CCc2c[nH]c3ccc(F)cc23)CC1 (stereo not given),Potency,[1],743 nM (active)
same,Z-AUC,[3],0.788 (inactive)
same,Z-AUC,[3]; [7],0.436
same,Z-AUC,[3]; measured here: PEO4 Z-AUC,0.362
Cn1c(CCCC(=O)O)nc2cc(N(CCCl)CCCl)ccc21,Potency,[1],inactive
same,Z-AUC,[3],2 (inactive)
same,Z-AUC,[3]; [7],1.56
same,Z-AUC,[3]; measured here: PEO4 Z-AUC,2.09
same,z-score,[4]; [8],1.39
same,z-score,[4]; [9],2.59
same,z-score,[4]; [10],0.899
same,"activity, negative = inhibition",[2]; [5],-26.2% (inactive)
same,"activity, negative = inhibition",[2]; [6],3.04% (inactive)
same,Potency,3D7,inactive
same,Potency,AA1029,inactive
same,Potency,AS120,inactive
same,Potency,ATS189,inactive
same,Potency,ATS95,inactive
same,Potency,C2A,inactive
CN(C)[C@@H]1C(=O)C(C(N)=O)=C(O)[C@@]2(O)C(=O)C3=C(O)c4c(O)cccc4[C@@](C)(O)[C@H]3C[C@@H]12,Potency,[1],inactive
same,Z-AUC,[3],1.23 (inactive)
same,Z-AUC,[3]; [7],0.408
same,Z-AUC,[3]; measured here: PEO4 Z-AUC,1.42
same,z-score,[4]; [8],1.21
same,z-score,[4]; [9],0.89
same,z-score,[4]; [10],1.72
CNCC(O)c1ccc(O)cc1 (stereo not given),Potency,[1],inactive
same,Z-AUC,[3],-0.876 (inactive)
same,Z-AUC,[3]; [7],-0.301
same,Z-AUC,[3]; measured here: PEO4 Z-AUC,-0.927
same,z-score,[4]; [8],0.0605
same,z-score,[4]; [9],0.435
same,z-score,[4]; [10],-0.102
C[C@]12CCC(=O)C(O)=C1CC[C@@H]1[C@@H]2CC[C@]2(C)C(=O)CC[C@@H]12,Z-AUC,[3],0.873 (inactive)
same,Z-AUC,[3]; [7],1.02
same,Z-AUC,[3]; measured here: PEO4 Z-AUC,1.06
O=P1(NCCCl)OCCCN1CCCl (stereo not given),Z-AUC,[3],0.293 (inactive)
same,Z-AUC,[3]; [7],-0.297
same,Z-AUC,[3]; measured here: PEO4 Z-AUC,-0.293
same,"activity, negative = inhibition",[2]; [11],-2.67% (inactive)
same,"activity, negative = inhibition",[2]; [12],0.405% (inactive)
same,Potency,3D7,inactive
same,Potency,7G8,inactive
same,Potency,AA1029,inactive
same,Potency,AS120,inactive
same,Potency,ATS189,inactive
same,Potency,ATS95,inactive
same,Potency,C2A,inactive
CNC(=O)c1ccc(N2C(=S)N(c3ccc(C#N)c(C(F)(F)F)c3)C(=O)C23CCC3)cc1F,Potency,[1],inactive
same,Z-AUC,[3],1.87 (inactive)
same,Z-AUC,[3]; [7],1.38
same,Z-AUC,[3]; measured here: PEO4 Z-AUC,1.39
